This note sets out measurements from PubChem BioAssay (NCI).

Test [1] in a line: NCI Yeast Anticancer Drug Screen. Data for the rad50 strain (AID 155).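 Also: 0% = growth of vehicle-only cultures of the same strain.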 Conditions: S. cerevisiae rad50 strain growth inhibition, active compounds read high. Put shortly:
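Readout: growth inhibition relative to vehicle-treated cultures. Compound exposure was carried out in a genetically defined yeast strain deficient in DNA damage repair.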

Test [2] in a line: NCI Yeast Anticancer Drug Screen. Data for the mec2-1 strain (AID 157). Conditions: S. cerevisiae mec2-1 strain, active compounds read high. Put shortly:
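Vehicle-treated cultures served as reference for growth inhibition of compound-exposed mec2-1 yeast.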

The nature of test [3]: NCI Yeast Anticancer Drug Screen. Data for the sgs1 mgt1 strain (AID 161).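 Also: 0% = growth of cultures given vehicle only.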 The settings on record: S. cerevisiae sgs1 mgt1 strain, active compounds read high. Put shortly: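 Genetically altered yeast, compound exposure, growth inhibition relative to vehicle.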
The nature of test [4]: NCI Yeast Anticancer Drug Screen. Data for the cln2 rad14 strain (AID 165).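 Also: 0% = growth equal to vehicle treated cultures.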 Conditions: S. cerevisiae cln2 rad14 strain, active compounds read high. The essentials: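 Each compound was tested on cln2 rad14 yeast. Inhibition of growth was calculated against vehicle-exposed controls.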
Test [5] can be described thus: NCI Yeast Anticancer Drug Screen. Data for the bub3 strain (AID 167). Conditions: S. cerevisiae bub3 mutant strain, active compounds read high. The essentials: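 Readout: yeast growth inhibition, expressed relative to vehicle-only wells. The test organism is a mutant strain from a panel with lesions in DNA repair or checkpoint genes.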
The nature of test [6]: NCI Yeast Anticancer Drug Screen. Data for the mlh1 rad18 strain (AID 175). Conditions: S. cerevisiae mlh1 rad18 strain growth inhibition, active compounds read high. Put shortly: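 Vehicle-treated cultures served as the reference for growth inhibition in a yeast strain carrying DNA damage repair alterations exposed to each compound.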
The mark [7] stands for this setting: at 5.0 µM (retest, dose inferred, filed as 0.5).
Setting [8] is: at 50.0 µM (retest, dose inferred, filed as 5.0).

The panel holds about 79,000 compounds, 15% with a hit somewhere; the sample as a whole holds those more often. A number with no mark means an inactive call. Active and inactive are the calls of the source. Rule as the data show it: active = growth inhibition above about 70%; inactive = the rest.

On to `Cc1ccc(S(=O)(=O)/C=C2\COc3ccccc3C2=O)cc1`, for which the growth inhibition in test [1] (setting [7]) is 51%; in test [1] (setting [8]), 99% (active); in test [1] (at 50.0 µM), 99.2% (active); in test [2] (setting [7]), 65%; in test [2] (setting [8]) it was 99% (active); in test [2] (at 50.0 µM), 99.7% (active). For the same compound, the growth inhibition in test [3] (setting [7]) was 90% (active); in test [3] (setting [8]), 100% (active); in test [3] (at 50.0 µM) it was 99.2% (active); in test [4] (setting [7]) it was 44%; in test [4] (setting [8]), 99% (active); in test [4] (at 50.0 µM), 99% (active). The growth inhibition in test [5] (setting [7]) is 77% (active); in test [5] (setting [8]), 99% (active); in test [5] (at 50.0 µM) it was 99.5% (active); in test [6] (setting [7]), 79% (active); in test [6] (setting [8]) it was 99% (active); in test [6] (at 50.0 µM) it was 99.5% (active).

On to `O=C(CCBr)NC(=O)Oc1cccc2ccccc12`, for which the growth inhibition in test [1] (setting [7]) was 1%; in test [1] (setting [8]) it was 17%; in test [1] (at 50.0 µM) it was 87.2% (active); in test [2] (setting [7]) it was 1%; in test [2] (setting [8]) it was 29%; in test [2] (at 50.0 µM), 97.2% (active). The growth inhibition in test [3] (setting [7]) is 5%; in test [3] (setting [8]) it was 55%; in test [3] (at 50.0 µM), 91.3% (active); in test [4] (setting [7]), 4%; in test [4] (setting [8]), 11%; in test [4] (at 50.0 µM), 28.1%. The growth inhibition is -8% in test [5] (setting [7]); 18% in test [5] (setting [8]); 85.6% (active) in test [5] (at 50.0 µM); 2% in test [6] (setting [7]); 65% in test [6] (setting [8]); 95.3% (active) in test [6] (at 50.0 µM).

As for `CN1C(=O)c2ccccc2C1(c1ccccc1)c1ccccc1`, the growth inhibition in test [1] (setting [7]) is 0%; in test [1] (setting [8]), 90% (active); in test [1] (at 50.0 µM), 30.1%; in test [2] (setting [7]), 2%; in test [2] (setting [8]) it was 96% (active); in test [2] (at 50.0 µM), 14.8%. Also, the growth inhibition in test [3] (setting [7]) was 4%; in test [3] (setting [8]) it was 98% (active); in test [3] (at 50.0 µM), 20.9%; in test [4] (setting [7]), 13%; in test [4] (setting [8]), 37%; in test [4] (at 50.0 µM) it was 43.1%. In addition, the growth inhibition in test [5] (setting [7]) is 5%; in test [5] (setting [8]), 62%; in test [5] (at 50.0 µM), 45.1%; in test [6] (setting [7]) it was 15%; in test [6] (setting [8]), 95% (active); in test [6] (at 50.0 µM), 56.9%.

`COC(=O)C1=Cc2cc3c(cc2[C@H](c2ccc4c(c2)OCO4)C1C(=O)OC)OCO3` (some centres not stated): the growth inhibition in test [1] (setting [7]) is 2%; in test [1] (setting [8]), 26%; in test [1] (at 50.0 µM), 48.6%; in test [2] (setting [7]) it was -5%; in test [2] (setting [8]) it was 20%; in test [2] (at 50.0 µM), 33.9%. The growth inhibition in test [3] (setting [7]) is 3%; in test [3] (setting [8]), 40%; in test [3] (at 50.0 µM), 47.5%; in test [4] (setting [7]) it was 0%; in test [4] (setting [8]), 40%; in test [4] (at 50.0 µM), 37%. Moreover, the growth inhibition in test [5] (setting [7]) was 26%; in test [5] (setting [8]), 70% (active); in test [5] (at 50.0 µM) it was 71.4% (active); in test [6] (setting [7]), 2%; in test [6] (setting [8]), 23%; in test [6] (at 50.0 µM) it was 56.8%.

For the compound `C=CCNC(=O)NC(=O)CSC1=NNC2(C(=O)N1)c1ccccc1-c1ccccc12`, the growth inhibition in test [1] (setting [7]) was -4%; in test [1] (setting [8]), 74% (active); in test [1] (at 50.0 µM), 85.2% (active); in test [2] (setting [7]), -21%; in test [2] (setting [8]), 65%; in test [2] (at 50.0 µM), 78.7% (active). The growth inhibition in test [3] (setting [7]) is -11%; in test [3] (setting [8]), 85% (active); in test [3] (at 50.0 µM), 87.1% (active); in test [4] (setting [7]) it was 2%; in test [4] (setting [8]) it was 82% (active); in test [4] (at 50.0 µM), 85.7% (active). Moreover, the growth inhibition in test [5] (setting [7]) was -16%; in test [5] (setting [8]), 91% (active); in test [5] (at 50.0 µM), 86.5% (active); in test [6] (setting [7]), -6%; in test [6] (setting [8]) it was 88% (active); in test [6] (at 50.0 µM), 86.7% (active).

For the compound `CC(C)C1=C2CCC3(C)C(CCC4C5C6OCC5(CCC6(C)C)CCC43C)C2(C)CC1` (configuration not stated), the growth inhibition in test [1] (setting [7]) was 22%; in test [1] (setting [8]), 49%; in test [1] (at 50.0 µM), 72.5% (active); in test [2] (setting [7]), 6%; in test [2] (setting [8]), 40%; in test [2] (at 50.0 µM), 77.5% (active). The growth inhibition was 19% in test [3] (setting [7]); 69% in test [3] (setting [8]); 82.3% (active) in test [3] (at 50.0 µM); 27% in test [4] (setting [7]); 62% in test [4] (setting [8]); 83.7% (active) in test [4] (at 50.0 µM). For the same compound, the growth inhibition in test [5] (setting [7]) was 10%; in test [5] (setting [8]) it was 57%; in test [5] (at 50.0 µM), 77% (active); in test [6] (setting [7]), 17%; in test [6] (setting [8]), 45%; in test [6] (at 50.0 µM) it was 65.5%.

Turning to `O=S(=O)(Nc1ccccc1)c1ccccc1C#Cc1ccccc1`, the growth inhibition is -3% in test [1] (setting [7]); 91% (active) in test [1] (setting [8]); 89.8% (active) in test [1] (at 50.0 µM); -2% in test [2] (setting [7]); 92% (active) in test [2] (setting [8]); 79.2% (active) in test [2] (at 50.0 µM). For the same compound, the growth inhibition in test [3] (setting [7]) was 10%; in test [3] (setting [8]), 93% (active); in test [3] (at 50.0 µM) it was 86.9% (active); in test [4] (setting [7]) it was -70%; in test [4] (setting [8]), 92% (active); in test [4] (at 50.0 µM), 74.3% (active). In addition, the growth inhibition is 2% in test [5] (setting [7]); 64% in test [5] (setting [8]); 89.8% (active) in test [5] (at 50.0 µM); 3% in test [6] (setting [7]); 95% (active) in test [6] (setting [8]); 91.5% (active) in test [6] (at 50.0 µM).

Take `C[N+]1(Cc2ccc([N+](=O)[O-])cc2)CCC[C@H]1c1ccc[n+](Cc2ccc([N+](=O)[O-])cc2)c1` (some centres not stated): the growth inhibition was 0% in test [1] (setting [7]); 27% in test [1] (setting [8]); 10.2% in test [1] (at 50.0 µM); -1% in test [2] (setting [7]); 13% in test [2] (setting [8]); 8.85% in test [2] (at 50.0 µM). Also, the growth inhibition in test [3] (setting [7]) was -15%; in test [3] (setting [8]), -2%; in test [3] (at 50.0 µM), 65.1%; in test [4] (setting [7]), -7%; in test [4] (setting [8]), 0%; in test [4] (at 50.0 µM), 63.2%. Further, the growth inhibition was 2% in test [5] (setting [7]); 11% in test [5] (setting [8]); 9.65% in test [5] (at 50.0 µM); -28% in test [6] (setting [7]); 24% in test [6] (setting [8]); 84.6% (active) in test [6] (at 50.0 µM).

Take `CC(=O)c1c(O)c2ccc(Cl)cc2[nH]c1=O`: the growth inhibition in test [1] (setting [7]) is 73% (active); in test [1] (setting [8]), 90% (active); in test [1] (at 50.0 µM), 79.2% (active); in test [2] (setting [7]) it was 36%; in test [2] (setting [8]), 87% (active); in test [2] (at 50.0 µM) it was 14.7%. In addition, the growth inhibition is 79% (active) in test [3] (setting [7]); 95% (active) in test [3] (setting [8]); 83.2% (active) in test [3] (at 50.0 µM); 25% in test [4] (setting [7]); 59% in test [4] (setting [8]); 31.5% in test [4] (at 50.0 µM). Also, the growth inhibition in test [5] (setting [7]) is 71% (active); in test [5] (setting [8]) it was 91% (active); in test [5] (at 50.0 µM) it was 38.2%; in test [6] (setting [7]), 72% (active); in test [6] (setting [8]), 94% (active); in test [6] (at 50.0 µM), 66.7%.
